Laboratory results as given in the supplement of paper PMC11001985.

compound: C#CCNC(=O)CCSSCCC(=O)NCCc1ccc(C=O)c(C=O)c1; assay: lysine labeling ratio R10:1 (500 µM / 50 µM probe), SILAC-ABPP in living cells; higher = lower intrinsic lysine reactivity toward the probe, active = 2 or less; settings: HeLa; probe concentrations 500 vs 50 µM
In short: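 Living SILAC light and heavy HeLa cells in PBS at room temperature were treated with an alkyne-tagged, disulfide-linked lysine probe at 50 µM or 500 µM, with forward and reverse label swaps. The mixed lysates were clicked to biotin-azide, digested with trypsin, captured on neutravidin, released with DTT, alkylated and run by LC-MS/MS on a TIMS-TOF Pro. R for each lysine is the filtered median high-probe/low-probe MS1 peptide ratio, taken again as the median over forward and reverse replicates. Any value above 20 is set to 20.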

Sequence of UniProt P17844 (P17844 whole entry): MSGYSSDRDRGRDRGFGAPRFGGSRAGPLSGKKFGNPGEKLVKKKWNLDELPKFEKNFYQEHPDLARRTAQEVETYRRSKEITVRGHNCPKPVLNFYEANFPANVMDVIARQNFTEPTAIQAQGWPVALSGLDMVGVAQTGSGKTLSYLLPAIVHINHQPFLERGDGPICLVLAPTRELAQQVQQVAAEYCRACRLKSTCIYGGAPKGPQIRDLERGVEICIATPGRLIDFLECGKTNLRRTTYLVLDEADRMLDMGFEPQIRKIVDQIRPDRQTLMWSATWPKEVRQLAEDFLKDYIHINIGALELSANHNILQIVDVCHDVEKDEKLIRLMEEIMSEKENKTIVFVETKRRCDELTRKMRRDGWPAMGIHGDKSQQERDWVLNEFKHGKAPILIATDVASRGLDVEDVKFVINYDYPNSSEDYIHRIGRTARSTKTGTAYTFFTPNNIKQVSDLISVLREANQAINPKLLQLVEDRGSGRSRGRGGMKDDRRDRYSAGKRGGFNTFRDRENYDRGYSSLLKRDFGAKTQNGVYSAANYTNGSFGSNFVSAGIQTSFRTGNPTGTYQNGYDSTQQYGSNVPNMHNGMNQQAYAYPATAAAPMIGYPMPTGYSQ
Sequence of UniProt Q6YHK3 (Q6YHK3 whole entry): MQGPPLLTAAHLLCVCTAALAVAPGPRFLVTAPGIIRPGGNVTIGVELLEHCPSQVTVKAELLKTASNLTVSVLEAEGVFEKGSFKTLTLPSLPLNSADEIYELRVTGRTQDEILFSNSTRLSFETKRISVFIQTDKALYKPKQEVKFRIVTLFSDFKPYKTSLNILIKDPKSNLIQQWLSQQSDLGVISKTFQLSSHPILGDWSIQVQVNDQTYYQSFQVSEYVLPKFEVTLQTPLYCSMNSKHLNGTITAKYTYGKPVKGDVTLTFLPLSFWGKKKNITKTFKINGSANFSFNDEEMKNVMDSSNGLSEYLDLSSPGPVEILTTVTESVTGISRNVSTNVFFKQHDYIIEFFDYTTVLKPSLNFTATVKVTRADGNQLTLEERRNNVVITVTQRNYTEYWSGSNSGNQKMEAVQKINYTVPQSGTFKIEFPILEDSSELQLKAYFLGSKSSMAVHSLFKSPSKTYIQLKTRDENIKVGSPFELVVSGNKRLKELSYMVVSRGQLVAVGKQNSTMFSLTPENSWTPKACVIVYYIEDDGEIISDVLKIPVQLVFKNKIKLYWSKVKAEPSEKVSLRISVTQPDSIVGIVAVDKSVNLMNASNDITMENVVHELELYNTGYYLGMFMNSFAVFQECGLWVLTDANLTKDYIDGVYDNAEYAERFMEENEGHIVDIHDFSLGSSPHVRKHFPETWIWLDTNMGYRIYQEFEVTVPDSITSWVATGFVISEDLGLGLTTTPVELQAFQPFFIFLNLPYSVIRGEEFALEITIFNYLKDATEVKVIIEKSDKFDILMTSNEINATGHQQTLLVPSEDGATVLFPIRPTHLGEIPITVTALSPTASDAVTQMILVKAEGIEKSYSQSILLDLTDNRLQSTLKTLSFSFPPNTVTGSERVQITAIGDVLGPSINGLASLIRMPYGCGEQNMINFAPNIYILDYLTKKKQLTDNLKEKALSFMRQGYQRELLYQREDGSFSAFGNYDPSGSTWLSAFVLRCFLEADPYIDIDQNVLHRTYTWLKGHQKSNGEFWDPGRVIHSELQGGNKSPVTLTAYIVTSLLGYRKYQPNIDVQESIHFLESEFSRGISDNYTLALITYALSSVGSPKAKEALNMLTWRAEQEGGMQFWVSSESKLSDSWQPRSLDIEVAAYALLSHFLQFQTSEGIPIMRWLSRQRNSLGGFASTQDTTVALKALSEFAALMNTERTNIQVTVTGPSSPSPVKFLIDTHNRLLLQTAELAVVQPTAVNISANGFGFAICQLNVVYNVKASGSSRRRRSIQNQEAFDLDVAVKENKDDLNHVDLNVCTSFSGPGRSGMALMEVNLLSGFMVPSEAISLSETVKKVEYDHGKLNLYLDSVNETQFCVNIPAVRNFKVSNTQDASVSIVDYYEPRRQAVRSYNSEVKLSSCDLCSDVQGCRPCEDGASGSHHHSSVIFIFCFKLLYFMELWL
Sequence of UniProt Q9Y6W5 (Q9Y6W5 whole entry): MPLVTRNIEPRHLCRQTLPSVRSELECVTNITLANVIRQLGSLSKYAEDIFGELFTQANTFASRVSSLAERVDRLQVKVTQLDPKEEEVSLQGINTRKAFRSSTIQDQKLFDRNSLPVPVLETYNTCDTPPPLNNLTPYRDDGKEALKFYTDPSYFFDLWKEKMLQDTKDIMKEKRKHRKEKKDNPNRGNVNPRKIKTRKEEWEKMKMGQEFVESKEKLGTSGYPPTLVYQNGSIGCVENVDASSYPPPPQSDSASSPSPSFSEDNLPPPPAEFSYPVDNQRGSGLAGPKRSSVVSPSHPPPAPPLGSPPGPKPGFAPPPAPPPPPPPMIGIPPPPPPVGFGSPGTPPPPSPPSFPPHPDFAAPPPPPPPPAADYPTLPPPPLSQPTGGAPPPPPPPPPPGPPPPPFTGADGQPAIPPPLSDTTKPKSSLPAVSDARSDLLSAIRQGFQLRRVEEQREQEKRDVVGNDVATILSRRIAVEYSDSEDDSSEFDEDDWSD
Sequence of UniProt P05556 (P05556 whole entry): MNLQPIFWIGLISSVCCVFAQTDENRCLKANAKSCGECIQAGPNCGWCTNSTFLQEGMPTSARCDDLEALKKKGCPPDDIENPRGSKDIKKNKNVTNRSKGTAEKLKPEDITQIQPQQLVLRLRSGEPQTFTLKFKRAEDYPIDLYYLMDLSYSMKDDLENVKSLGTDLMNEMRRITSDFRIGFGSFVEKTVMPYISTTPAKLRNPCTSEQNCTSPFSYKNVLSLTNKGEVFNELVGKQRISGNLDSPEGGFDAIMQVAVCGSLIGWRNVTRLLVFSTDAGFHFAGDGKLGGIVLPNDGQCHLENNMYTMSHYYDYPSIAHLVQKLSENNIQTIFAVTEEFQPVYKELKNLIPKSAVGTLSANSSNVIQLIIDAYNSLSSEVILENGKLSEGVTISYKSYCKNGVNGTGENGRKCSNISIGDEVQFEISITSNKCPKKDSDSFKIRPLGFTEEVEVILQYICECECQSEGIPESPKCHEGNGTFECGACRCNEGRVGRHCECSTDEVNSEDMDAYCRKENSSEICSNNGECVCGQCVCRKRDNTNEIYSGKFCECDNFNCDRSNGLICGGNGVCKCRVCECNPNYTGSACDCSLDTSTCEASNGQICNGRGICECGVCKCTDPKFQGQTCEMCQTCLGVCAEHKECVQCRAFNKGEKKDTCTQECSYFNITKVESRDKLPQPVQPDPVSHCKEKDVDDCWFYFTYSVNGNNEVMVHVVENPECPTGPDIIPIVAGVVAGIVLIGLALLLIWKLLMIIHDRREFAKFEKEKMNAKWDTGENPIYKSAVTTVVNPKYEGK
Sequence of UniProt Q99623 (Q99623 whole entry): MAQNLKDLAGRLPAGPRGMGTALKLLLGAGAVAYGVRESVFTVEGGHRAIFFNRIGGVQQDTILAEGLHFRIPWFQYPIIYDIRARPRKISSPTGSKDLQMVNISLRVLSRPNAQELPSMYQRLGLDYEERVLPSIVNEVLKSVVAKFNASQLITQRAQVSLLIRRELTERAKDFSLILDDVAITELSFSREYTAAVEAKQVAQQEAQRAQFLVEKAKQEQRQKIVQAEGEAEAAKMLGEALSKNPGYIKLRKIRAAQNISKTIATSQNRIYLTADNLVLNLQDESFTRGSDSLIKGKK
Sequence of UniProt P12956 (P12956 whole entry): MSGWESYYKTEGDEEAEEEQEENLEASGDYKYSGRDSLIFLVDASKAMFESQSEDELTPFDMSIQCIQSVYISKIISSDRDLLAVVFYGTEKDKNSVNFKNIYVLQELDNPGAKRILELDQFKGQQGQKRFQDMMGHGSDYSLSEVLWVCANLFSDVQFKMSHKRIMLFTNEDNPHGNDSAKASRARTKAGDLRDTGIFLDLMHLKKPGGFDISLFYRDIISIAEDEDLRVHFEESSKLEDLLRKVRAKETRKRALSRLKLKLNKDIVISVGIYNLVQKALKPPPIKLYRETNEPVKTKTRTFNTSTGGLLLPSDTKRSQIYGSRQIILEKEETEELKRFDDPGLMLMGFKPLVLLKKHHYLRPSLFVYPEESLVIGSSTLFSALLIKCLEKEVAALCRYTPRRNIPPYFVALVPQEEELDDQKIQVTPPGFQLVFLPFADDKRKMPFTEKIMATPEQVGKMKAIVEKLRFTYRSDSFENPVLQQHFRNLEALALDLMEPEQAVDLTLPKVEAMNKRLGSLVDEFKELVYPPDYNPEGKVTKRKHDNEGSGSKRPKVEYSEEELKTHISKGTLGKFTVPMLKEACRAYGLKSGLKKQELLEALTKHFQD
Sequence of UniProt P30041 (P30041 whole entry): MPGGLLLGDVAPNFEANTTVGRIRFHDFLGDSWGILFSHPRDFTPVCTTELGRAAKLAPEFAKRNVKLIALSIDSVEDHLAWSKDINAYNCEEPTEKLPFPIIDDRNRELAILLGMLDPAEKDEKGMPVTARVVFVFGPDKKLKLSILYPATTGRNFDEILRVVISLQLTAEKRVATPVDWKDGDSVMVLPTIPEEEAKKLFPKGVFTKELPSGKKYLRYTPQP
Sequence of UniProt Q99497 (Q99497 whole entry): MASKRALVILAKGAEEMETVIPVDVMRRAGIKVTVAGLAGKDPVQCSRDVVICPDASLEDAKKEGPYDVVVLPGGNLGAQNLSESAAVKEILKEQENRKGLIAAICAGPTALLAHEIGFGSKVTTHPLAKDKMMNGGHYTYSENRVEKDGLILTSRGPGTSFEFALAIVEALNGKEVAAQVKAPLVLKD
Sequence of UniProt P69905 (P69905 whole entry): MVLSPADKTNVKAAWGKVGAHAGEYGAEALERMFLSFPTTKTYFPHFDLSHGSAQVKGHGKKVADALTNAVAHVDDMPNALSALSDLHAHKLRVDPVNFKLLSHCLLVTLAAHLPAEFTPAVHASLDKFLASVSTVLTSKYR

Lysine labeling ratio R10:1, active:
VAPA (lysine site: K174) (UniProt Q9P0L0) 1.89
WASF2 (lysine site: K109) (UniProt Q9Y6W5) 1.24
ASPH (lysine site: K588) (UniProt Q12797) 1.1
TKT (lysine site: K538) (UniProt P29401) 1.86
PLXNA1 (lysine site: K868) (UniProt Q9UIW2) 1.37
FLOT1 (lysine site: K54) (UniProt O75955) 0.737
COPA (lysine site: K607) (UniProt P53621) 1.94
AHNAK (lysine site: K134) (UniProt Q09666) 1.99
CCT6A (lysine site: K199) (UniProt P40227) 0.593
XRCC6 (lysine site: K338) (UniProt P12956) 1.69
LAMC1 (lysine site: K1258) (UniProt P11047) 1.54
UniProt Q16352 (lysine site: K290) 1.71
CTTN (lysine site: K161) (UniProt Q14247) 1.61
TLN1 (lysine site: K357) (UniProt Q9Y490) 1.16
PARK7 (lysine site: K188) (UniProt Q99497) 1.98
NEGR1 (lysine site: K180) (UniProt Q7Z3B1) 1.72
AHCY (lysine site: K20) (UniProt P23526) 1.54
UniProt O00487 (lysine site: K154) 0.527
FKBP4 (lysine site: K354) (UniProt Q02790) 1.51
CD109 (lysine site: K1022) (UniProt Q6YHK3) 0.98
ECH1 (lysine site: K231) (UniProt Q13011) 1.7

Lysine labeling ratio R10:1, inactive:
UniProt P21589 (lysine site: K433) 3.8
DDX5 (lysine site: K470) (UniProt P17844) 4.7
UniProt P41250 (lysine site: K646) 2.94
UniProt Q99623 (lysine site: K218) 2.79
CACNA2D1 (lysine site: K1048) (UniProt P54289) 6.59
ITGB1 (lysine site: K87) (UniProt P05556) 2.04
MCAM (lysine site: K185) (UniProt P43121) 3.4
ACTN4 (lysine site: K437) (UniProt O43707) 2.2
UniProt P62263 (lysine site: K125) 5.61
EZR (lysine site: K143) (UniProt P15311) 2.46
DDX5 (lysine site: K236) (UniProt P17844) 2.34
UniProt Q13275 (lysine site: K581) 3.3
LRP1 (lysine site: K3988) (UniProt Q07954) 4.67
RPL22 (lysine site: K107) (UniProt P35268) 2.29
UniProt Q15149 (lysine site: K2309) 2.6
EGFR (lysine site: K500) (UniProt P00533) 12.8
PRDX6 (lysine site: K63) (UniProt P30041) 2.85
HBA1 (lysine site: K17) (UniProt P69905) 3.74
CD44 (lysine site: K38) (UniProt P16070) 5.01
